In PubChem BioAssay (NCATS):
Records with an inconclusive call do not appear. Values without a mark were called inactive. Calls of active or inactive are those of the source. Calls come from the whole dose curve; as a rule, active = well fitted inhibition curve with a large enough effect; inconclusive = small, poorly fitted or top-dose-only effect; inactive = flat fitted curve, though single readings scatter.

These molecules were tested on CRL-7250 (assay: Cytotoxic Profiling of Annotated Libraries Using Quantitative High-Throughput Screening (AID 1296008; note: nearly all actives have a fitted effect of over 60% in size)). Details: Five cell lines viability, CellTiter-Glo ATP luminescence, 48-72 h; max response: hits give low values.
In short: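 Cytotoxicity was measured as CellTiter-Glo ATP luminescence, read after 10 min at room temperature. Compound treatment of the cells lasted 48 or 72 hr at 37 degrees Celsius in a qHTS format.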
% is set by controls: 0 for no effect and ±100 for the full control effect; potency is the fitted concentration of half-maximal effect.

Structure (SMILES) | outcome | max response | Potency
CC1(C)CC[C@]2(C(=O)O[C@@H]3O[C@H](CO)[C@@H](O)[C@H](O)[C@H]3O)CC[C@]3(C)C(=CCC4[C@@]5(C)C[C@@H](O)[C@H](O)[C@](C)(C=O)C5CC[C@]43C)[C@@H]2[C@@H]1O (some centres not stated) | inactive |  | 
C=C(C(=O)OC)C1C(O)CC2(C)C(=O)CCC(O)(CO)C2C1O (configuration not stated) | inactive |  | 
CC1CCC2(OC1)OC1CC3C4CCC5C[C@@H](O[C@@H]6O[C@H](CO[C@@H]7OC[C@@H](O)[C@H](O)[C@H]7O)[C@H](O)[C@H](O)[C@H]6O)CC[C@]5(C)C4CC[C@]3(C)C1C2C (some centres not stated) |  | -3.87% | 
CC(=O)NCC(=O)N1C2CCC1c1cc(Nc3ncc(C(F)(F)F)c(NC4CCC4)n3)ccc12 (configuration not stated) |  |  | 1.64 µM (active)
CCOc1ccc2nc(SCCN3CCOCC3)[nH]c2c1 |  | -3.31% | 
C=C1C(OC(=O)/C(C)=C\C)[C@@]23CCC4[C@@](C)(CCC[C@@]4(C)C(=O)O)C2CC[C@H]1C3OC(C)=O (some centres not stated) |  | -2.82% | 
C[C@@H]1O[C@@H](O[C@H]2[C@H](O)[C@@H](O)[C@H](OC3CCC4(C)C5CCC(C)(C(CO)OC6OC(CO)C(O)C(O)C6O)CC5=CCC4C3(C)C)O[C@@H]2CO)[C@H](O)[C@H](O)[C@H]1O (some centres not stated) |  | 2.65% | 
